8 compounds from PubChem BioAssay (NCI) can be followed below.

Some test systems named below: SK-MEL-2 melanoma; EKVX NSCLC; SN12C renal; UO-31 renal; TK-10 renal; ACHN renal; CAKI-1 renal; A498 renal; CCRF-CEM leukemia; MOLT-4 leukemia; SR leukemia; RPMI-8226 leukemia; OVCAR-8 ovarian; OVCAR-5 ovarian; OVCAR-4 ovarian; SK-OV-3 ovarian; OVCAR-3 ovarian; HS 578T breast; NCI/ADR-RES ovarian; IGROV1 ovarian.
Holding throughout (assay): NCI-60 one-dose screen, 48 h (100 = growth as untreated, 0 = no growth, -100 = all killed)
Conditions in all cases: 10 µM unless noted

SMILES strings stand for the structures. About 83,000 compounds went through this panel and 20% of them were active in at least one assay; those are over-represented in the sample as a whole.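 48-hour exposure, single concentration, 96-well plates; percent growth endpoint where 0 means no net growth. Active: below 10.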 Unmarked numbers belong to inactive results. Activity calls are given as the source filed them.

As to `COc1cc2cc(C(=O)N3C[C@@H](CCl)c4c3cc(OC(=O)N(CCC(=O)N3CCN(C)CC3)[C@H]3CCSSC3)c3ccccc43)[nH]c2c(OC)c1OC`, the growth is -85% (active) in the experiment on SK-MEL-2 melanoma; -67.7% (active) in the experiment on EKVX NSCLC; -10.3% (active) in the experiment with SN12C renal; -26.9% (active) with UO-31 renal; 8.66% (active) in the experiment with TK-10 renal; -6.81% (active) with ACHN renal. Further, the growth in the experiment on CAKI-1 renal was 13.7%; with A498 renal, -19.6% (active); with CCRF-CEM leukemia, 32%; with MOLT-4 leukemia, -9.57% (active); with SR leukemia, -22.9% (active); in the experiment with RPMI-8226 leukemia, -5.04% (active). Also, the growth with OVCAR-8 ovarian is -49.8% (active); in the experiment with OVCAR-5 ovarian, -4.73% (active); in the experiment on OVCAR-4 ovarian, -11.9% (active); in the experiment with SK-OV-3 ovarian it was 10.8%; in the experiment on OVCAR-3 ovarian it was -55.8% (active); in the experiment with HS 578T breast it was -14.1% (active). In the experiment on NCI/ADR-RES ovarian, the growth was -55.3% (active).
`Cn1cc(-c2cc(N)n3nc(-c4c[nH]c5ccc(Cl)cc45)cc3n2)c2cccnc21`: the growth is 81% in the experiment with SK-MEL-2 melanoma; -71.9% (active) with EKVX NSCLC; -80% (active) in the experiment with SN12C renal; -77.5% (active) in the experiment on UO-31 renal; -85.9% (active) in the experiment on TK-10 renal; -98.8% (active) in the experiment with ACHN renal. Also, the growth with CAKI-1 renal was -62.3% (active); in the experiment with A498 renal it was -79.7% (active); in the experiment with CCRF-CEM leukemia it was -34.8% (active); in the experiment on MOLT-4 leukemia it was -37.8% (active); with SR leukemia it was -26.2% (active); in the experiment with RPMI-8226 leukemia, -17.8% (active). For the same compound, the growth in the experiment with OVCAR-8 ovarian is -76.2% (active); in the experiment with OVCAR-5 ovarian it was -82.5% (active); in the experiment with OVCAR-4 ovarian, -42% (active); in the experiment on SK-OV-3 ovarian, -73.5% (active); in the experiment with OVCAR-3 ovarian it was -71.3% (active); in the experiment with HS 578T breast, -26.2% (active). Moreover, in the experiment with NCI/ADR-RES ovarian, the growth is -73.8% (active).
On to `C=CC(=O)Nc1ccc(C(=O)/C=C/c2ccc(N(C)C)cc2)c(O)c1`, for which the growth with SK-MEL-2 melanoma was 3.4% (active); with EKVX NSCLC it was 17.3%; in the experiment on SN12C renal, 5.34% (active); with UO-31 renal, 1.04% (active); in the experiment with TK-10 renal it was 23.9%; in the experiment with ACHN renal, -47.5% (active). The growth was -18.1% (active) in the experiment on CAKI-1 renal; 42.8% in the experiment with A498 renal; 11.2% with CCRF-CEM leukemia; 7.05% (active) in the experiment on MOLT-4 leukemia; 2.78% (active) in the experiment with SR leukemia; 6.01% (active) in the experiment on RPMI-8226 leukemia. In addition, the growth with OVCAR-8 ovarian was -8.4% (active); with OVCAR-5 ovarian, 7.71% (active); with OVCAR-4 ovarian it was 39%; with SK-OV-3 ovarian it was 11.7%; in the experiment on OVCAR-3 ovarian it was -18.3% (active); with HS 578T breast, 21.7%. The growth with NCI/ADR-RES ovarian is 15.3%.
Turning to `COc1ccc(-c2cc(C(=O)OCc3ccc(Br)cc3)nn2-c2ccc(S(C)(=O)=O)cc2)cc1OC`, the growth was 95% in the experiment with SK-MEL-2 melanoma; 76.1% in the experiment with EKVX NSCLC; 78.3% with SN12C renal; 42.4% with UO-31 renal; 75.5% in the experiment with TK-10 renal; 85.1% with ACHN renal. In addition, the growth in the experiment with CAKI-1 renal is 83.5%; in the experiment with A498 renal, 70.3%; in the experiment with CCRF-CEM leukemia, 84.2%; in the experiment on MOLT-4 leukemia, 64.5%; in the experiment on SR leukemia, 62.8%; in the experiment on RPMI-8226 leukemia, 52.8%. Besides, the growth was 87.3% with OVCAR-8 ovarian; 73.3% in the experiment on OVCAR-4 ovarian; 83.7% in the experiment with SK-OV-3 ovarian; 95.6% in the experiment on IGROV1 ovarian; 80.3% with OVCAR-3 ovarian; 65.4% with HS 578T breast. The growth with NCI/ADR-RES ovarian is 78.3%.
Regarding `N#Cc1ccc(C(=O)CSc2nc3c(c(Nc4ccc(S(N)(=O)=O)cc4)n2)CCC3)cc1`, the growth in the experiment on SK-MEL-2 melanoma is 87.4%; with EKVX NSCLC, 49.8%; in the experiment with SN12C renal, 35.3%; in the experiment with UO-31 renal it was 66.8%; in the experiment on TK-10 renal, 55.2%; in the experiment with ACHN renal it was 10.9%. For the same compound, the growth was 39.1% with CAKI-1 renal; 137% in the experiment on A498 renal; 81.1% in the experiment with CCRF-CEM leukemia; 73.3% in the experiment on MOLT-4 leukemia; 58.9% in the experiment with SR leukemia; 79.2% in the experiment on RPMI-8226 leukemia. Moreover, the growth in the experiment on OVCAR-8 ovarian was 3.1% (active); in the experiment on OVCAR-5 ovarian it was 70.8%; with OVCAR-4 ovarian, 43.9%; in the experiment with SK-OV-3 ovarian, 67.2%; with OVCAR-3 ovarian it was 97.1%; with HS 578T breast, 26.1%. Also, the growth in the experiment on NCI/ADR-RES ovarian is 53%.
Turning to `COc1ccc2ccccc2c1/C=C1\SC(=Nc2ccc(O)cc2)NC1=O`, the growth in the experiment with SK-MEL-2 melanoma was 27.1%; with EKVX NSCLC, 15.8%; in the experiment with SN12C renal, 6.03% (active); with UO-31 renal, 17.7%; in the experiment with TK-10 renal, 36.9%; in the experiment on ACHN renal, 17%. In addition, the growth is 9.94% (active) in the experiment on CAKI-1 renal; 93.5% in the experiment with A498 renal; 2.89% (active) with CCRF-CEM leukemia; 9.45% (active) in the experiment with MOLT-4 leukemia; 20.8% in the experiment on SR leukemia; -12.7% (active) with RPMI-8226 leukemia. The growth with OVCAR-8 ovarian is 9.1% (active); with OVCAR-5 ovarian, 10.3%; with OVCAR-4 ovarian, 56.2%; in the experiment on SK-OV-3 ovarian, 29.6%; in the experiment on OVCAR-3 ovarian, 35.5%; in the experiment on HS 578T breast, 24.1%. The growth in the experiment on NCI/ADR-RES ovarian is -5.75% (active).
For `NCCCCn1c(SCCc2c[nH]c3ccccc23)nnc1-c1ccc2ccccc2n1`, the growth in the experiment on SK-MEL-2 melanoma is -73.5% (active); with EKVX NSCLC it was -0.327% (active); in the experiment with SN12C renal, -14.8% (active); in the experiment with UO-31 renal, 26.4%; in the experiment with TK-10 renal it was -7.11% (active); in the experiment with ACHN renal, -55.1% (active). For the same compound, the growth is -9.25% (active) with CAKI-1 renal; 98.5% with A498 renal; -23.3% (active) in the experiment with CCRF-CEM leukemia; -35.4% (active) in the experiment with MOLT-4 leukemia; -19.7% (active) with SR leukemia; -50.3% (active) in the experiment on RPMI-8226 leukemia. The growth in the experiment with OVCAR-8 ovarian was -9.11% (active); in the experiment on OVCAR-4 ovarian, -11.1% (active); with SK-OV-3 ovarian it was 22.3%; in the experiment on IGROV1 ovarian, 3.95% (active); in the experiment with OVCAR-3 ovarian, 10.4%; in the experiment with HS 578T breast, -25.4% (active). Besides, in the experiment on NCI/ADR-RES ovarian, the growth is 62.3%.
`O=C(OCCOCCO)N(c1cccc(Br)c1)c1nc(SCCN2CCOCC2)nc2c1cnn2CC(Cl)c1ccc(Br)cc1` (configuration not stated): the growth in the experiment with SK-MEL-2 melanoma was -60.3% (active); with EKVX NSCLC, 26.6%; in the experiment with SN12C renal, 20.3%; in the experiment with UO-31 renal, -3.09% (active); in the experiment with TK-10 renal, 40.5%; in the experiment with ACHN renal, 2.9% (active). Also, the growth in the experiment with CAKI-1 renal is 27.8%; in the experiment with A498 renal, 45.5%; in the experiment with CCRF-CEM leukemia it was -18.4% (active); with MOLT-4 leukemia it was -24.3% (active); with SR leukemia, -27.8% (active); in the experiment with RPMI-8226 leukemia it was -25.7% (active). The growth was 19.6% in the experiment with OVCAR-8 ovarian; 34.7% in the experiment on OVCAR-5 ovarian; 23.5% with OVCAR-4 ovarian; 25.3% in the experiment with SK-OV-3 ovarian; 20% in the experiment on OVCAR-3 ovarian; -2.13% (active) with HS 578T breast. Also, the growth with NCI/ADR-RES ovarian was 12.3%.
